Test results as given in PubChem BioAssay AID651820 (National Center for Advancing Translational Sciences (NCATS), 2012).
About 12,000 (3.5%) of roughly 340,000 compounds were called active. Roughly 18% stayed inconclusive and do not appear here. Calls come from the whole dose curve; as a rule, active = well fitted inhibition curve with a large enough effect; inconclusive = small, poorly fitted or top-dose-only effect, or another doubt; inactive = no such curve, though single readings can be large or run the other way. The entries come from a sample that favours actives as a whole.

Assay: qHTS Assay for Inhibitors of Hepatitis C Virus (HCV)
Conditions: Huh7.5.1 HCVcc-Cre infection, luciferase reporter, 44 h; series mostly up to 41.8 µM; activity change, negative = inhibition: at the top concentration
Outline: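 Cells (1,000/well) were plated 4 h before compound, then infected with HCVcc-Cre virus (~0.5 moi). After 44 h further culture, infection was read as luciferase luminescence following a 15 min substrate incubation at room temperature.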
% is set by controls: 0 for no effect and ±100 for the full control effect; potency is the fitted concentration of half-maximal effect.

SMILES | activity change, negative = inhibition | Potency
CC1CCCCN1CCCNC(=O)Cn1ncc2c([nH]c3ccccc32)c1=O (centres undefined) | 12.5% (inactive) | –
N#CCSc1nc2ccc(N3CCOCC3)cc2c(=O)n1CCc1ccccc1 | – | 10 µM (active)
CCOc1ccc2nc(NC(=O)CSc3nc4c(c(=O)n(C)c(=O)n4C)n3CC)sc2c1 | – | 3.98 µM (active)
CN(C)c1nc(Nc2ccc(Cl)c(Cl)c2)nc(N(C)C)n1 | -6.29% (inactive) | –
CCOC(=O)C(C)N(c1ccccc1Cl)S(C)(=O)=O (centres undefined) | 7.17% (inactive) | –
CCNS(=O)(=O)c1ccc(CCC(=O)N2CCN(c3cc(Cl)ccc3C)CC2)cc1 | – | 11.2 µM (active)
COc1cccc(CNC(=O)c2n[nH]c3ccccc23)c1 | -2.04% (inactive) | –
Cc1ccc(-n2ncc3c2ncn2nc(-c4ccco4)nc32)c(C)c1 | -1.19% (inactive) | –
COc1cccc(NC(=O)C(=O)c2cn(CC(=O)N3CCOCC3)c3ccccc23)c1 | – | 11.2 µM (active)
CC(C)COc1ccc(C(=O)OCC(=O)NCCC2=CCCCC2)cc1 | 6.35% (inactive) | –
CC(CNC(=O)Cn1cnc2c(OCc3ccccc3)ncnc21)c1ccccc1 (centres undefined) | 2.55% (inactive) | –
O=C1CCC/C=C/C[C@@H](CC(=O)N(CCO)Cc2ccccc2)C(=O)NC[C@H](c2ccccc2)O1 | 15% (inactive) | –
COc1cccc(NC(=O)COC(=O)c2ccc3ccccc3n2)c1 | 9.47% (inactive) | –
CC(OC(=O)c1ccc([N+](=O)[O-])cc1)C(=O)NCC1CCCCC1 (centres undefined) | -7.4% (inactive) | –
CC(=O)Nc1cccc(-c2cnc3ccccc3n2)c1 | -2.87% (inactive) | –
O=C(Nc1ccc2ccccc2c1[N+](=O)[O-])c1ccccc1 | -0.234% (inactive) | –
CCOc1cc(N2CCOCC2)c(OCC)cc1NC(=O)C1=NN(c2cccc(C)c2)C(=O)CC1 | -28.7% (inactive) | –
Cc1cc2nc3n(c2cc1C)CC1CC(C(=O)NCCC(C)C)N(C)C31 (centres undefined) | 20.5% (inactive) | –
OC(COc1ccccc1)Cn1cc(Br)cn1 (centres undefined) | 9.27% (inactive) | –
Cc1cccc(NC(=S)N(CCN(C)C)C(C)c2ccco2)c1 (centres undefined) | 21.8% (inactive) | –
O=C(Nc1cc(S(=O)(=O)N2CCOCC2)ccc1N1CCOCC1)c1c(F)cccc1Cl | -1.1% (inactive) | –
Cc1cccc(C(=O)NCc2nnc(SC(C)C(=O)Nc3nnc(C)s3)n2C)c1 (centres undefined) | -37% (inactive) | –
CCC1CCCCN1CCCNC(=O)c1cc2c(Cl)nc3ccccc3c2s1 (centres undefined) | – | 8.91 µM (active)
Cc1ccc(C(=O)NCCNC(=O)c2cnccn2)cc1 | 4.04% (inactive) | –
COc1ccc(OC)c(-n2c(=S)[nH]c3cc(C(=O)N4CCCCC4)ccc3c2=O)c1 | 2.37% (inactive) | –
COc1cc(CNC2CCCC2)c(Br)cc1OCc1ccccc1 | – | 5.62 µM (active)

SMILES | activity change, negative = inhibition | Potency
O=C(COC(=O)c1ncc(Cl)c(Cl)c1Cl)NCc1ccccc1 | 1.03% (inactive) | –
COc1ccc(NC(=O)c2cccc(Cl)c2)c[n+]1[O-] | – | 3.16 µM (active)
Cc1cc(NC(=O)COc2ccccc2C#N)no1 | 10.6% (inactive) | –
Cn1c(=O)c2c(nc(Br)n2CCSc2nc3ccccc3o2)n(C)c1=O | -24% (inactive) | –
CN(C)C(=O)CCc1ccc2c3c([nH]c2c1)[C@]1(C)[C@@H](C(=O)N2CCOCC2)C[C@H](CC(=O)NCCc2ccccn2)C(=O)N1CC3 | -17.8% (inactive) | –
O=C(Nc1cc(Cl)ccc1N1CCOCC1)c1ccc(N2CCCC2=O)cc1 | – | 35.5 µM (active)
CC1(C)C(=O)CCC2(C)C1=CCC1C2C(=O)CC2(C)C1CCC2(O)C(=O)CO (centres undefined) | 9.92% (inactive) | –
CCCc1nc2ccccc2c(C(=O)OCc2nnc(-c3cc(OC)c(OC)c(OC)c3)o2)c1CC | – | 2.82 µM (active)
O=[N+]([O-])c1ccc(N2CCN(S(=O)(=O)c3ccc4ccccc4c3)CC2)cc1NCc1ccco1 | -2.92% (inactive) | –
CC(C)(C)c1ccc(C(=O)NCc2ccco2)cc1 | -7.43% (inactive) | –
O=C1CSc2ccc(C(=O)NCc3ccccn3)cc2N1 | 28.3% (inactive) | –
COc1ccc(-c2c(C#Cc3ccccc3)c3ccccc3n2C)cc1 | -1.44% (inactive) | –
NS(=O)(=O)c1ccc(CCNC(=O)COC(=O)COc2cccc(C(F)(F)F)c2)cc1 | -0.623% (inactive) | –
COc1ccc(CNS(=O)(=O)c2ccc(NC(=O)N3CCCCC3)cc2)cc1 | – | 8.91 µM (active)
Cc1cccc(NC(=S)NC(=O)c2ccc(Br)o2)c1 | -5.17% (inactive) | –
CN(CC(=O)Nc1cccc(F)c1)C(=O)CC1CCCC1 | -6.09% (inactive) | –
Cc1ccc(NS(=O)(=O)c2ccc3c(c2)n(C)c(=O)c(=O)n3C)c(C)c1 | 7.94% (inactive) | –
COc1ccc(C(=O)CN2C(=O)NC3(CCc4ccccc43)C2=O)c(OC)c1 (centres undefined) | 4.95% (inactive) | –
O=C(COC(=O)c1cc[n+]([O-])cc1)Nc1ccc(Cl)c(C(F)(F)F)c1 | 0.896% (inactive) | –
Cc1cc(Br)ccc1NC(=O)c1sc2ncn(CC(=O)N3CCN(c4ccccn4)CC3)c(=O)c2c1C | 9.26% (inactive) | –
O=C1COc2c1ccc(O)c2O | 13.3% (inactive) | –
COc1ccc(-n2c(C)nc3c(cnn3-c3ccccc3)c2=O)cc1 | – | 11.2 µM (active)
Cc1c(Cc2ccccc2)c(=O)oc2cc(OCC(N)=O)ccc12 | -5.76% (inactive) | –
Cc1cccc(N=C2NC(=O)/C(=C/c3cn(C)c4ccccc34)S2)c1 | – | 14.1 µM (active)
CC1CCCCC12NC(=O)N(CC(=O)OCc1c(F)cccc1Cl)C2=O (centres undefined) | 12.2% (inactive) | –
O=C(CN1C2=NCCN2c2ccccc21)c1cccs1 | -31.7% (inactive) | –

SMILES | activity change, negative = inhibition | Potency
COc1cc(OC)cc(-c2c(C#Cc3ccsc3)c3cc(-c4ccc(SC)cc4)ccc3n2C)c1 | -10.3% (inactive) | –
Cc1cccc(Nc2nnc(SCC(=O)c3c(N)n(C4CC4)c(=O)[nH]c3=O)s2)c1C | -9.86% (inactive) | –
Cc1ccccc1N1CCN(C(=O)c2cccnc2)CC1 | 1.85% (inactive) | –
COc1cccc(CC(=O)Nc2ccc(-c3csc(C)n3)cc2)c1 | -22.6% (inactive) | –
COc1cccc(-c2cc3nc4c(c(N5CCC6(CC5)OCCO6)n3n2)CCCC4)c1 | – | 12.6 µM (active)
CN(c1ccccc1)S(=O)(=O)c1ccc(C(=O)NCCc2ccccc2)cc1 | -13% (inactive) | –
CCOC(=O)C1CCN(c2ccc(C(=O)O)cc2[N+](=O)[O-])CC1 | 12.9% (inactive) | –
Cc1cnc(NC(=O)c2ccc(Cl)nc2)s1 | 12.2% (inactive) | –
O=C1COc2ccc(C(=O)COC(=O)CCOc3ccccc3)cc2N1 | 35.1% (inactive) | –
O=C(Nc1cc(-c2nn(CC(=O)N3CCCCC3)c(=O)c3ccccc23)ccc1N1CCOCC1)c1ccc(Cl)cc1 | -11.3% (inactive) | –
CCN(CC)CCCNC(=O)c1cn(C)c2ccc(S(=O)(=O)N(C)C3CCCCC3)cc2c1=O | -9.03% (inactive) | –
CCC(=O)NC(=S)Nc1ccc(NC(=O)c2ccco2)c(Cl)c1 | -21.3% (inactive) | –
COc1cc(/C=C/C2=CC(C)(C)NC(=S)N2)cc(OC)c1OC | 0.519% (inactive) | –
CC(OC(=O)C1CC(=O)N(Cc2ccccc2)C1)C(=O)Nc1ccccc1[N+](=O)[O-] (centres undefined) | 4.16% (inactive) | –
Cc1cc(=O)oc2ccc(OCC(=O)O)cc12 | 11% (inactive) | –
COc1ccccc1C(=O)Nc1ccc(Nc2ccccc2)cc1 | 2.81% (inactive) | –
N=C1C(c2nc3ccccc3s2)=C(O)CN1NC(=O)c1ccc([N+](=O)[O-])cc1 | – | 11.2 µM (active)
O=S1(=O)CSCS(=O)(=O)C1 | 4.27% (inactive) | –
Cc1cccc(C)c1Nc1nnc(SCC(=O)Nc2sccc2C#N)s1 | -9.42% (inactive) | –
O=C(NCC1(N2CCCCC2)CCCCC1)c1ccc(NS(=O)(=O)c2ccc(F)cc2)cc1 | 0.79% (inactive) | –
Cc1cccc(Nc2nc(-c3ccccc3)cs2)n1 | -8.65% (inactive) | –
Clc1ccc(C2=CSC3=Nc4cccc5cccc(c45)N23)cc1 | – | 5.01 µM (active)
COc1ccc(C(=O)N(C)Cc2ccc(OC)c(OC)c2OC)cc1S(=O)(=O)N1CCOCC1 | 1.42% (inactive) | –
Cc1cccc(N2CCN(c3ccc(C(N)=O)cc3[N+](=O)[O-])CC2)c1C | 22.1% (inactive) | –
CC1CCCN(C(=O)Cn2c(=O)oc3cc(S(=O)(=O)N4CCCCC4C)ccc32)C1 (centres undefined) | -7.12% (inactive) | –
CCNS(=O)(=O)c1ccc(CCC(=O)N2CCN(c3ccc(OC)cc3)CC2)cc1 | -29.2% (inactive) | –

SMILES | activity change, negative = inhibition | Potency
Cc1cc(C(=O)O)ccc1[N+](=O)[O-] | 38.5% (inactive) | –
O=S(=O)(O)c1nc2ccccc2n1Cc1ccc(Cl)cc1 | 28.9% (inactive) | –
CCN1CCN(c2c(Cl)cccc2NC(=O)c2ccc(Br)o2)CC1 | -19.6% (inactive) | –
O=C1OC(/C=C/c2ccccc2)=NC/1=C/c1ccco1 | 2.84% (inactive) | –
NC(=O)NC(=O)CSc1nc2cc([N+](=O)[O-])ccc2n1-c1cccc(C(F)(F)F)c1 | – | 10 µM (active)
O=[N+]([O-])c1ccc(COc2ccccc2CN2CCOCC2)cc1 | -17.2% [at 8.37 µM] (inactive) | –
Nc1cc2c(cc1Br)-c1ccc(F)cc1C2=O | – | 12.6 µM (active)
Cc1ccc(-c2cc(=O)[nH]c(NCc3ccccc3)n2)cc1 | 12.1% (inactive) | –
CC(=O)N(O)CCCCCNC(=O)CCC(=O)N(O)CCCCCNC(=O)CCC(=O)N(O)CCCCCNC(=O)CCC(=O)O | -9.7% (inactive) | –
CCOc1cc(N2CCOCC2)c(OCC)cc1NC(=O)COC(=O)[C@H](Cc1c[nH]c2ccccc12)NC(C)=O | 18.6% (inactive) | –
Cc1nnc(NCCO)c2ccccc12 | 21.6% (inactive) | –
O=C(NNC(=O)c1cc(S(=O)(=O)N2CCCCC2)ccc1Cl)c1ccccc1O | -11.9% (inactive) | –
Cn1nnnc1SCC(=O)Nc1sccc1C(N)=O | 2.96% (inactive) | –
COc1cc(OC)cc(C(=O)NNC(=O)CNC(=O)c2ccc(Br)o2)c1 | 10.2% (inactive) | –
CCOC(=O)CSc1nc2ccc(C)cc2[nH]1 | -5.08% (inactive) | –
CC[C@]12c3[nH]c4cc(CCC(=O)N(C)C)ccc4c3CCN1C(=O)[C@@H](CC(=O)NCc1ccco1)C[C@@H]2C(=O)N1CCN(C(=O)c2ccco2)CC1 | -1.33% [at 8.37 µM] (inactive) | –
O=C(CCCO)N/N=C/c1cc(Br)ccc1O | 12.6% (inactive) | –
O=C(CCC(=O)c1cccs1)Nc1nc2ccccc2s1 | -15% (inactive) | –
COc1ccc(Cl)cc1C=CC=NNC(=O)c1ccncc1 | -12.9% (inactive) | –
N#C/C(=C1/CCCN1)c1ccccn1 | -11.2% (inactive) | –
CCOc1ncccc1C(=O)OCC(=O)N1c2ccccc2CC1C (centres undefined) | -0.457% (inactive) | –
CC1CCCCC1NC(=O)Cn1c(=O)cnc2ccccc21 (centres undefined) | 10.8% (inactive) | –
O=C(NNC(=O)c1ccc2ccccc2c1)c1ccc(Cl)cc1 | -4.02% (inactive) | –
COc1cnc(-c2ccccn2)nc1Oc1ccc(C(C)(C)C)cc1 | – | 10 µM (active)
CCOc1cc(C(=S)N2CCOCC2)ccc1O | 2.27% (inactive) | –
O=C(Cc1ccc(NC(=O)C2CCCN(C(=O)CCc3ccccc3)C2)cc1)Nc1ccc(C(=O)N2CCOCC2)cc1 (centres undefined) | -13.7% [at 8.37 µM] (inactive) | –
